Measurements taken from publication PMC10726135, “HNF4α isoforms regulate the circadian balance between carbohydrate and lipid metabolism in the liver”.
In all, about 18,000 sequences were measured (“log2 normalized intensity”: median about 0.36, highest 2% from about 7.3 on). The sample as a whole holds a higher share of the highest values than the screen did.

molecular target: T1, HNF4alpha8 (COS-7 nuclear extract) (Homo sapiens, UniProt P41235-5 1-452); assay: protein-binding microarray; COS-7 nuclear extract on double-stranded Agilent 4x180k PBM; binding buffer, salt, pH and temperature not given in the material; high values mean tight binding; details: chain copies: 2; label: 3' end of strand 1 on the slide; dsDNA, one strand shown
T1 sequence: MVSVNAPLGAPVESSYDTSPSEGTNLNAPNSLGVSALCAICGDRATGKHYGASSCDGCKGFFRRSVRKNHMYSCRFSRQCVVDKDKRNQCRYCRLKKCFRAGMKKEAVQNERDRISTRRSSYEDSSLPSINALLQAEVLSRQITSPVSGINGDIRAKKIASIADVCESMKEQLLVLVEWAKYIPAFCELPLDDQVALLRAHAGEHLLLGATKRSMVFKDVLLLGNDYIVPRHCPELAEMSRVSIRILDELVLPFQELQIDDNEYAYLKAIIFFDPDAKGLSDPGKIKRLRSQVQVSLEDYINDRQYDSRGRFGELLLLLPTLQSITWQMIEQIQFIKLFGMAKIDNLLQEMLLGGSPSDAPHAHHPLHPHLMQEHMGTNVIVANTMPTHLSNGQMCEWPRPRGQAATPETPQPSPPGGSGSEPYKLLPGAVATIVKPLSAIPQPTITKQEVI
In short: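 Binding signal is the background-corrected, normalized gProcessedSignal calculated by Agilent software. It was measured by applying nuclear extracts of COS-7 cells transiently transfected with a human HNF4α isoform expression vector to a custom Agilent SurePrint G3 4x180k array of ~44,000 double-stranded ~60-nt test sequences in quadruplicate, then imaging bound HNF4α on an Agilent G2565CA scanner at 2-µm resolution.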

Row | Sequence | binding signal
1 | GAGTTTAAATGACCTCTGCCCTTCCACCCAGCCTAGGGAGATTAGAGTATCGGTCGA | 5.16 log2 normalized intensity
2 | AGCTGACGCCCCACCCCCTCCACCCCTGCCGCCTAGGGAGATTAGAGTATCGGTCGA | 6.68 log2 normalized intensity
3 | AGGCCAAACAAAAATATGGACTTTGGAATTGCCTAGGGAGATTAGAGTATCGGTCGA | 8.4 log2 normalized intensity
4 | GAGCTCAGTCACAGCAGTGGACTTTGACCTGCCTAGGGAGATTAGAGTATCGGTCGA | 11.7 log2 normalized intensity
5 | TCTGGGATGTTGGGAGGAGTGGACTTTGATGCCTAGGGAGATTAGAGTATCGGTCGA | 6.84 log2 normalized intensity
6 | TATGTCTCTCCTATTCAGGTATTTGCTCTGGCCTAGGGAGATTAGAGTATCGGTCGA | 0.488 log2 normalized intensity
7 | ACAAAGATCATAAATGCCTCCCCCTCTTTAGCCTAGGGAGATTAGAGTATCGGTCGA | 3.85 log2 normalized intensity
8 | CTTTGACCCTGTTTTGTAAACTCCCTTTGAGCCTAGGGAGATTAGAGTATCGGTCGA | 2.04 log2 normalized intensity
9 | ACTTTGGAACTCAGTTAATGTACAGAGTATGCCTAGGGAGATTAGAGTATCGGTCGA | 0.96 log2 normalized intensity
10 | TCCAACCTGTTCTTTTGAGCTGTGGTTAAGGCCTAGGGAGATTAGAGTATCGGTCGA | 1.73 log2 normalized intensity
11 | GGCGTGGACTTCGCTCCGCCGCTAGGTGGCGCCTAGGGAGATTAGAGTATCGGTCGA | 3.13 log2 normalized intensity
12 | CCTTTGCCCTCCAAACTGAGAGATTTTTTCGCCTAGGGAGATTAGAGTATCGGTCGA | 1.05 log2 normalized intensity
13 | TGCAGTGTCCATGGTGACCATGTGATGTGAGCCTAGGGAGATTAGAGTATCGGTCGA | 1.26 log2 normalized intensity
14 | GCAAATGTGTCTTTTTTAGTCAGCATAGTTGCCTAGGGAGATTAGAGTATCGGTCGA | 1.34 log2 normalized intensity
15 | AAAGAGCCATGGACTGCTGACCTTTGAACCGCCTAGGGAGATTAGAGTATCGGTCGA | 9.59 log2 normalized intensity
16 | ACAACCAGGGAGATGTGAGCGACCTTTGCAGCCTAGGGAGATTAGAGTATCGGTCGA | 4.55 log2 normalized intensity
17 | CTTTCTATCAGCTCTCCGTGGACTTTGCCCGCCTAGGGAGATTAGAGTATCGGTCGA | 9.95 log2 normalized intensity
18 | CTGGCTTTCATTCCACTGACTTGCAACCTTGCCTAGGGAGATTAGAGTATCGGTCGA | 1.09 log2 normalized intensity
19 | TCCTCTATCTTCAAAGCCAGCAACGGTGAGGCCTAGGGAGATTAGAGTATCGGTCGA | 0.0395 log2 normalized intensity

Row | Sequence | binding signal
20 | TGACTGGAGCAGAGCGATCAAAGGTCACAGGCCTAGGGAGATTAGAGTATCGGTCGA | 7.44 log2 normalized intensity
21 | ATCAGAGCTGGATGTGAGTTATGACTACTTGCCTAGGGAGATTAGAGTATCGGTCGA | 0.62 log2 normalized intensity
22 | CCTGCTTCCAGGCTTGTACCTTGACCTTCTGCCTAGGGAGATTAGAGTATCGGTCGA | 7.46 log2 normalized intensity
23 | CAGGTGGGAGGGGTGGACTTTGGCTTTTCCGCCTAGGGAGATTAGAGTATCGGTCGA | 6.31 log2 normalized intensity
24 | TCACCTGCTCATTGACCCTTAGGCCAAGGCGCCTAGGGAGATTAGAGTATCGGTCGA | 3.1 log2 normalized intensity
25 | ATCTCAGCTCACTGTAACCTTTGCCCCCCTGCCTAGGGAGATTAGAGTATCGGTCGA | 9.22 log2 normalized intensity
26 | AAGATTTATCAGGTCTTTCTTTCAGAACAGGCCTAGGGAGATTAGAGTATCGGTCGA | 0.553 log2 normalized intensity
27 | CTGCTTGATAGCCATCTGGTGGACTTTGCTGCCTAGGGAGATTAGAGTATCGGTCGA | 6.09 log2 normalized intensity
28 | AGCAATACATTGAACTTTGAACACCTCTTCGCCTAGGGAGATTAGAGTATCGGTCGA | 6.54 log2 normalized intensity
29 | CATCGGACTTTGATCTGCCACATACCTTTAGCCTAGGGAGATTAGAGTATCGGTCGA | 5.04 log2 normalized intensity
30 | AGGTACTAAGAGATTTGAATATGTACATGGGCCTAGGGAGATTAGAGTATCGGTCGA | 0.942 log2 normalized intensity
31 | AGTGCACCTTAATAAGCACATTCCTTTCCCGCCTAGGGAGATTAGAGTATCGGTCGA | -0.98 log2 normalized intensity
32 | ATTTATCAAGATGAACTTTGACCCACCTACGCCTAGGGAGATTAGAGTATCGGTCGA | 8.8 log2 normalized intensity
33 | ATGCCCAAATGAATAATCCCCTCCTGGACTGCCTAGGGAGATTAGAGTATCGGTCGA | 3.33 log2 normalized intensity
34 | ACAAGGAGTCTCCACTATGACCTGTGCTTTGCCTAGGGAGATTAGAGTATCGGTCGA | 2.18 log2 normalized intensity
35 | CCTAAAATTGACCTTTGATCACTCATGGGCGCCTAGGGAGATTAGAGTATCGGTCGA | 8.68 log2 normalized intensity
36 | CTGGAGTCCAAAGGTCAGCAAGCCTGGAGTGCCTAGGGAGATTAGAGTATCGGTCGA | 7.44 log2 normalized intensity
37 | TACTGGTTGAATGGACGGACAGGTAACGTAGCCTAGGGAGATTAGAGTATCGGTCGA | 0.899 log2 normalized intensity
38 | TATTTACATACCTTAGGCTGTGCATATTGGGCCTAGGGAGATTAGAGTATCGGTCGA | 0.994 log2 normalized intensity

Row | Sequence | binding signal
39 | AATGCACTGGTGACTTTAAGTTGACTCCAAGCCTAGGGAGATTAGAGTATCGGTCGA | -0.366 log2 normalized intensity
40 | TTCCGCGGACGTGTTCCCACAGTGCCCTCTGCCTAGGGAGATTAGAGTATCGGTCGA | 3.77 log2 normalized intensity
41 | TGAAAGTTCTCTGGGCTTTTTGATCTTGTCGCCTAGGGAGATTAGAGTATCGGTCGA | 1.25 log2 normalized intensity
42 | CTTGTCTTATCAGCAGGGTCTTTTTGACCTGCCTAGGGAGATTAGAGTATCGGTCGA | 4.79 log2 normalized intensity
43 | AAATTATTACTCCCACCGTGTGTGCACTTTGCCTAGGGAGATTAGAGTATCGGTCGA | 3.9 log2 normalized intensity
44 | GTCAGAGTGCTGCATGCAAAAAGGCTGACCGCCTAGGGAGATTAGAGTATCGGTCGA | 1.75 log2 normalized intensity
45 | ACATCAGAAGTTGGACTTTGTACATTCCAAGCCTAGGGAGATTAGAGTATCGGTCGA | 8.13 log2 normalized intensity
46 | CTTCCATATAACCCTTGAACCTTCTTCTTGGCCTAGGGAGATTAGAGTATCGGTCGA | 4.81 log2 normalized intensity
47 | GAAGATCGCAGACTTTGGACTCTGCAAGGAGCCTAGGGAGATTAGAGTATCGGTCGA | 6.68 log2 normalized intensity
48 | TTGATCCAGGATCCTTCTTGACCAGGCAAGGCCTAGGGAGATTAGAGTATCGGTCGA | 0.747 log2 normalized intensity
49 | GACCTGTCTTCCTGGTGACCTTTGTTTGGTGCCTAGGGAGATTAGAGTATCGGTCGA | 5.66 log2 normalized intensity
50 | CTTCTTTGAAAGTTTGGTGGACTTTGGCCGGCCTAGGGAGATTAGAGTATCGGTCGA | 10.1 log2 normalized intensity
51 | TTCCTCCAGCCTGTCGGAATTTGCCCTGTGGCCTAGGGAGATTAGAGTATCGGTCGA | 5.15 log2 normalized intensity
52 | AAATGCTGATAATGATATGGACAATGAAATGCCTAGGGAGATTAGAGTATCGGTCGA | 0.122 log2 normalized intensity
53 | CATTCTCTAATCAGGTCGCTGCCTGCCCCTGCCTAGGGAGATTAGAGTATCGGTCGA | 3.39 log2 normalized intensity
54 | ATACAGAATCAATGCCTGATTCCAAAGTCCGCCTAGGGAGATTAGAGTATCGGTCGA | 6.36 log2 normalized intensity
55 | AAAGTTTCCTCTCCTGCCCTACTCCCTTAAGCCTAGGGAGATTAGAGTATCGGTCGA | 2.63 log2 normalized intensity
56 | AGAATGACCAGGAGTTTGGGATCAGACACGGCCTAGGGAGATTAGAGTATCGGTCGA | 0.332 log2 normalized intensity
57 | AAGGGCTGAGGTTAAAGTCCACATTCTTTAGCCTAGGGAGATTAGAGTATCGGTCGA | 6.82 log2 normalized intensity
